From PubChem
SENP8 block-1: human SENP8 protease inhibitors, primary screen, biochemical, fluorescence, Nedd8 protein substrate, uHTS. Sentrin-specific protease 8 (Homo sapiens), Q96LD8. recombinant SENP8. inhibition, % at 20 µM. hit rate 0.64% among 360,000. AID 602440, 2012; in the data active means inhibition mostly above about 40%, no sharp cut-off; inactive means mostly below about 27%
SENP8 block-2: SENP8 protease inhibitors, primary screen, biochemical, luminescence. Sentrin-specific protease 8 (Homo sapiens), Q96LD8. AID 2540, 2010. hit rate 1.2% among 330,000. purified SENP8, Z-RLRGG-aminoluciferin cleavage. inhibition, % at 10 µM; in the data active means inhibition above about 50%
SENP6 block: SENP6 protease inhibitors, primary screen, biochemical, luminescence, uHTS; hit rate 1.8% among 330,000; Recombinant SENP6 catalytic domain, aminoluciferin luminescence; Sentrin-specific protease 6 (Homo sapiens), Q9GZR1; AID 2599, 2010; inhibition, % at 10 µM;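 active means inhibition above about 50% at the single tested dose, limit read from the data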
SENP7 inh: SENP7 protease inhibitors, primary screen, biochemical, luminescence, uHTS; recombinant SENP7, Z-RLRGG-aminoluciferin luminescence, 40 min; hit rate 1.5% among 330,000; inhibition, % at 5 µM; AID 434973, 2010; Sentrin-specific protease 7 (Homo sapiens), Q9BQF6;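 active means inhibition above about 50% at the single test dose, limit read from the data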
Target sequence (Q9BQF6 706-1050 limits assumed): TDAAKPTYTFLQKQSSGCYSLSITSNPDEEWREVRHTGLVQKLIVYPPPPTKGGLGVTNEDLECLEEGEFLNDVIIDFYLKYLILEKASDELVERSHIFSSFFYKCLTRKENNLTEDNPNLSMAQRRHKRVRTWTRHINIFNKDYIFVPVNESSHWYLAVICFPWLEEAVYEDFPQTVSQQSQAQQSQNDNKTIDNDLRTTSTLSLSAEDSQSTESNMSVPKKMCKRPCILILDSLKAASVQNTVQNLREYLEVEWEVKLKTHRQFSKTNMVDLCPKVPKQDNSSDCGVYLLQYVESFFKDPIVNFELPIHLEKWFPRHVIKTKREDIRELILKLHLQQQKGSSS
HSP90 refold inh: HSP90 inhibitors, primary screen, cell lysate, luminescence; Heat shock protein HSP 90 (rabbit reticulocyte lysate; luciferase refolding); Rabbit reticulocyte lysate, luciferase refolding luminescence, 3 h; inhibition, % at 5.6 µM; hit rate 0.91% among 290,000; AID 1789, 2009;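 active means inhibition above the screen-wide mean plus 3 SD, computed separately per campaign, cut at about 16% in these data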;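 further: inhibitors lower the luminescence because luciferase stays unfolded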
SENP8 confirm: SENP8 protease inhibitors, retest, confirmation, biochemical, luminescence, single concentration | shares compounds with SENP7 inh | Recombinant SENP8, Z-RLRGG-aminoluciferin luminescence, 60 min | inhibition, % at 12.5 µM | hit rate 40% among 6,200 | AID 488912, 2010;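 active means mean inhibition across replicates above about 50%, limit read from the data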
SENP6 confirm: SENP6 protease inhibitors, confirmation, biochemical, luminescence, single concentration | recombinant SENP6, Z-RLRGG-aminoluciferin luminescence | hit rate 58% among 6,200 | shares compounds with SENP7 inh | inhibition, % at 12.5 µM | AID 488915, 2010
SENP7 confirm: SENP7 protease inhibitors, retest, confirmation, biochemical, luminescence, single concentration. shares compounds with SENP7 inh. recombinant SENP7, Z-RLRGG-aminoluciferin luminescence, 40 min. inhibition, % at 12.5 µM. hit rate 69% among 6,200. AID 488917, 2010
Casp3 SENP sel: caspase-3 protease inhibitors, confirmation, selectivity assay for SENP inhibitor project, biochemical, single concentration; AID 488918, 2010; purified caspase-3, Z-DEVD-aminoluciferin luminescence, 60 min; inhibition, % at 12.5 µM; hit rate 60% among 6,200; shares compounds with SENP7 inh;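 active means mean inhibition above about 50%, limit read from the data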
Luc interf: counter-screen for SENP inhibitors: luminescence interference. shares compounds with SENP7 inh. Pre-incubated SENP8/Z-RLRGG-aminoluciferin, luciferase luminescence interference. inhibition, % at 12.5 µM. hit rate 39% among 6,200;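 active means mean inhibition above about 50% when retested at one dose, limit read from the data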
A number is an active result; i = inactive; nt = not tested or not shown. Rows were chosen to be rich in hits. Some 2.7% of all compounds tested hit in one or more screens of this group.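 How the source made its calls, unless noted: active means mean inhibition above about 50% in the one-dose retest (limit read from the data); inactive means the rest.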

SMILES	SENP8 block-1	SENP8 block-2	SENP6 block	SENP7 inh	HSP90 refold inh	SENP8 confirm	SENP6 confirm	SENP7 confirm	Casp3 SENP sel	Luc interf
Cc1ccc(CCNC(=O)c2cccc(N3CCCC3=O)c2)cc1	i	i	i	i	i	nt	nt	nt	nt	nt
CSC1=NSC2=NC(=O)/C(=C\c3ccc(OC(=O)c4ccco4)cc3)C(=N)N12	i	91	89	i	i	90	90	96	90	i
COc1ccc(-c2cn3nc(SCC(=O)NC4CCCCC4)ccc3n2)cc1	i	i	i	61	i	i	i	i	i	i
O=C(Nc1ccc2ccccc2c1)C(=O)C1C(=O)Nc2ccccc21 (configuration not stated)	nt	84	92	78	i	73	74	89	77	i
CCc1ccc(C2=NN(C(C)=O)C(c3ccco3)C2)cc1 (configuration not stated)	i	83	82	81	i	92	92	99	90	92
O=C(Nc1ccc(O)cc1C(=O)O)c1ccc2c(c1)C(=O)N(Cc1ccco1)C2=O	i	i	i	i	i	nt	nt	nt	nt	nt
CC(=O)Nc1ccc(N=Nc2c(C)[nH]n(C(N)=S)c2=O)cc1	i	70	53	67	i	64	66	93	92	i
Cc1cnc(NC(=O)c2sc3ccccc3c2Cl)s1	i	66	80	84	i	i	i	53	i	i
COc1ccc(CN2CCN(CCCc3ccccc3)C(CCO)C2)cc1OC (configuration not stated)	i	i	i	i	i	nt	nt	nt	nt	nt
CC1CCN(c2cc(N(C)CCO)c([N+](=O)[O-])c3nonc23)CC1	i	i	i	90	i	i	i	i	i	i
COc1ccc(OC)c(S(=O)(=O)Nc2cc3c4c(c2)CCC(=O)N4CCC3)c1	i	i	i	i	nt	nt	nt	nt	nt	nt
Cc1ccnc(NC(=O)COc2ccc3c(c2)CCC3)c1	i	94	82	94	nt	87	86	98	91	84
Cc1[nH]n(C(N)=S)c(=O)c1N=Nc1cc(-c2ccc(Br)cc2)[nH]n1	i	55	69	i	i	i	i	i	i	i
O=C(Nc1cc([N+](=O)[O-])ccc1O)c1cccc(C(=O)Nc2cc([N+](=O)[O-])ccc2O)c1	i	nt	nt	nt	i	nt	nt	nt	nt	nt
CCOc1ccc(C(=O)Nc2ccccc2C(=O)O)cc1	i	i	61	i	i	77	72	94	85	78
O=[N+]([O-])c1c(Nc2ccccc2O)cc(N2CCOCC2)c2nonc12	i	i	i	i	i	nt	nt	nt	nt	nt
COc1ccc(CNC(=O)c2cccc(NC(=O)CC3SC(N4CCCCC4)=NC3=O)c2)cc1 (configuration not stated)	i	i	i	i	nt	nt	nt	nt	nt	nt
Nc1nc2ccc(-c3nc4ccccc4o3)cc2s1	i	i	i	i	i	nt	nt	nt	nt	nt
CC(C)C(=O)Nc1ccc(-c2nnc(-c3ccccc3)o2)cc1	i	58	61	76	i	i	i	i	i	i
COc1ccc(C(=O)/C=C2\Sc3ccccc3N2C)cc1	i	i	i	53	i	74	77	92	77	i
Cc1ccc(C(=O)c2cc3ccccc3o2)cc1	i	i	76.8	56.5	i	i	59.8	86.0	51.7	58.8
CC1=NN(C(N)=S)C(=O)C1N=Nc1ccccc1C(=O)O (configuration not stated)	i	i	i	i	i	nt	nt	nt	nt	nt
CC(=O)Nc1ccc(C(=O)OCc2ccccc2Br)cc1	i	i	i	i	i	nt	nt	nt	nt	nt
Cc1nc(SCC(=O)O)c(C#N)c(-c2ccco2)c1C(=O)N(C)C	i	i	i	i	i	nt	nt	nt	nt	nt
COc1cccc(NC(=O)Nc2ccc3nc(C)c(C)nc3c2)c1	i	i	54	i	i	i	i	58	59	i
